Bioassay records (PubChem BioAssay)
Only some compounds are listed: those with a hit (about 2.9% of all), similar ones and a draw of the others.
a7 integrin act = activates integrin-mediated alleviation for muscular dystrophy; Potency, µM (top dose mostly 38.3 µM), most hits filed as activators; 350,000 compounds, 0.064% hits; alpha7betagal myoblasts, beta-gal FDG fluorescence, 48 h; active = well fitted activation curve with a large enough effect; inconclusive = small, poorly fitted or top-dose-only effect; inactive = no such curve, though single readings can be large or run the other way; also: nearly all actives have a fitted effect of over 60% in size
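Alpha7betagal+/- myoblasts (passage 13) were plated 16-24 hr, then exposed to compounds (1:260 dilution of DMSO stock) for 48 hours at 37C. After MPER lysis, β-galactosidase reporter activity was read as FDG fluorescence (ex 480/em 540) after 30 minutes.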
D3 antag = antagonists of human D3 dopamine receptor. max response, negative = inhibition, %. D3R cells, DiscoveRx beta-arrestin luminescence, antagonist mode; hits give low values. 360,000 compounds, 2.5% hits. P35462; in the data active = max response below about -50%; inconclusive = no clear call, values can overlap the other calls
Target sequence (P35462 whole entry, looked up): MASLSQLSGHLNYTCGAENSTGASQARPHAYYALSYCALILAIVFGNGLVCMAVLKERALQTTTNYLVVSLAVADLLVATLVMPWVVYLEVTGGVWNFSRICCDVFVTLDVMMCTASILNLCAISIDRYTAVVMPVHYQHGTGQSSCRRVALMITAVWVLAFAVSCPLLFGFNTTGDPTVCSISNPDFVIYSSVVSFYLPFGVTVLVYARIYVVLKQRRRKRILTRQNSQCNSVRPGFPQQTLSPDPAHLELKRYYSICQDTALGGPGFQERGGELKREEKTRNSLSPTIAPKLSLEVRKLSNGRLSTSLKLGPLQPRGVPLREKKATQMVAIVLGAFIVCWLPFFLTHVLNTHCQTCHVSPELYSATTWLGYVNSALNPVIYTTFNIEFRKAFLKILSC
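Cells expressing the human receptor were seeded at 1500 cells/well, incubated overnight at 37 degrees C in 5% CO2, then exposed to library compounds with dopamine controls for 90 minutes at 37 degrees C before luminescent detection.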
DRD3 agonist = activates the human D3 dopamine receptor | P35462 | D3R DiscoveRx beta-arrestin cells, luminescence, 90 min | max activation, % | 410,000 compounds, 0.58% hits | AID 652048; in the data active = max activation above about 30%
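Cells at 1500/well, incubated overnight, then treated with pinned compounds (dopamine as control) for 90 min at 37 degrees C. DiscoveRx reagent added for 30 - 60 minutes at room temperature; luminescence read.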
Each line names hits and unclear results; the compound was inactive in the other large screens.

COc1ccc(S(=O)(=O)Nc2ccc3oc4ncccc4c(=O)c3c2)cc1OC	none
COc1ccc(NC(=O)CCCS(=O)(=O)c2nc(-c3ccccc3OC)cc(C(F)(F)F)n2)c(OC)c1	none (no result: a7 integrin act, D3 antag)
O=C(CSc1ccccc1)Nc1cccc(S(=O)(=O)N2CCCC2)c1	none
COc1cccc(-n2cn[nH]c2=S)c1	none
Cc1cc(C)n(CCC(=O)N2CCCC(N3CCN(c4cccc(Cl)c4)CC3)C2)n1 (stereo not given)	none
COc1ccc(C(=O)C(=O)N2CCC(Cc3ccccc3)CC2)cc1OC	none (no result: a7 integrin act)
O=C(Nc1cccc2ccccc12)c1csc([C@@H]2O[C@H](CO)[C@@H](O)[C@H]2O)n1	none (no result: a7 integrin act)
Cc1ccc(F)cc1NC(=O)c1c(-c2ccccc2)noc1C	D3 antag -50
CCN(CC)C(=O)CSc1nc2cc3c(cc2c(=O)n1CCCC(=O)NCCc1ccc(OC)c(OC)c1)OCO3	none
COC(=O)Cn1c(C(=O)N(C)C)cc2c1C[C@H]1CN(C(=O)c3ccccc3)[C@@](Cc3ccc(F)cc3)(C(=O)OC)[C@@H]21	none (no result: a7 integrin act)
CCCCCC1CC1C(=O)N/N=C/c1ccc(N(C)C)cc1 (stereo not given)	none
Cc1nn(C(C)(C)C)c(NC(=O)c2ccc(Cl)cc2Cl)c1Br	none
CC(C)C(=O)N1CCN(S(=O)(=O)c2ccc3ccccc3c2)CC1	none
CC(C)c1ccc(NC(=S)NNC(=O)c2cccnc2)cc1	none
COc1ccccc1Cc1c(-c2ccc(C#N)cc2)nc2c3ccccc3ccn12	none (no result: a7 integrin act)
OCCC1CN(Cc2ccc(F)cc2)CCN1CCc1ccccc1 (stereo not given)	none
O=C(NCCN1CCN(c2ccccc2)CC1)Nc1ccccc1Br	D3 antag -78.6
O=C(Nc1ccccc1C(=O)O)c1cc(S(=O)(=O)N2CCCCC2)c(Cl)cc1Cl	DRD3 agonist 31.4
O=C(NCc1ccccc1)c1cc(C2CCCN(S(=O)(=O)c3cccs3)C2)on1 (stereo not given)	D3 antag -68.3 (no result: a7 integrin act)
COc1cccc(-c2cc3nc(NCc4ccc5occc5c4)n(C)c(=O)c3s2)c1	none (no result: a7 integrin act)
COc1cc(C(C)=O)ccc1OCC(O)CN1CCN(c2ccccc2)CC1 (stereo not given)	D3 antag inconclusive
CN1CCN(c2nc(-c3ccc(Cl)cc3)nc3ccccc23)CC1	D3 antag -60.7
CCOc1ccc(Cn2nnc(C(=O)NCCc3ccccc3)c2N)cc1	none
CN1CCN(CCCC(=O)c2ccc(F)cc2)CC1	D3 antag -60
O=C(c1ccccc1)N1CCN(CC(O)COc2cccc3ccccc23)CC1 (stereo not given)	a7 integrin act inconclusive
O=C(NC1CCCCC1)C1CC(=O)N(c2ccc(Cl)cc2)C1 (stereo not given)	none
O=C(NCC(c1ccco1)N1CCN(c2ccc(F)cc2)CC1)C(=O)NC1CC1 (stereo not given)	none
CCOC(=O)C1CCN(Cc2ccc3ccccc3c2)CC1	D3 antag -75
CC(=O)N(CCc1ccccc1)Cc1cc2ccc(C)c(C)c2[nH]c1=O	none
CCCn1c(N)c(C(=O)CN(C)CC(=O)Nc2ccccc2C(F)(F)F)c(=O)[nH]c1=O	none
CCc1nnc(NC(=O)C2CCCN2C(=O)Nc2ccccc2OC)s1 (stereo not given)	none
C[C@H](CCCC/C=C/C(=O)O)O[C@@H]1O[C@@H](C)[C@H](O)C[C@H]1O	DRD3 agonist 43.6
Cc1ccc2nc(-c3cccc(SC4CCCCC4)c3)c(NC3CCCCC3)n2c1	none
OC(CSc1ccccc1Cl)CN1CCN(c2ccc(F)cc2)CC1 (stereo not given)	D3 antag -81.4
CCC(=O)N1CCN(C(C)=O)C1c1ccccc1 (stereo not given)	D3 antag inconclusive
CN(C)CCOC(=O)Cc1ccc(Cl)cc1	none
O=C(O)COCCN1CCN(C(c2ccccc2)c2ccc(Cl)cc2)CC1 (stereo not given)	none (no result: D3 antag, DRD3 agonist)
CCN=c1scc(C)n1/N=C/c1ccc(O)c(O)c1O	none
CCOC(=O)N1CCN(C(=O)CN(Cc2ccccc2)S(=O)(=O)c2ccc(OC)c(Cl)c2)CC1	none
COc1ccc(/C=C(\NC(=O)c2ccccc2)C(=O)N2CCN(C)CC2)cc1OC	none
COCC(=O)N/N=C\c1ccc(OC/C=C/c2ccccc2)c(OC)c1	none
CC(C)Oc1ccc(C(=O)Nc2ccc(-c3nc4ccccc4s3)cc2)cc1	none (no result: a7 integrin act, D3 antag)
NC(=O)CN(c1ccc(Oc2ccccc2)cc1)S(=O)(=O)c1ccccc1	none
O=C(C=Cc1ccccc1Cl)c1ccccc1	none
O=C(NCC1CC1)NC(=O)c1ccccc1F	none (no result: a7 integrin act)
C=C1C(=O)[C@]23C[C@H]1CC[C@H]2[C@]1(C)[C@@H](OC(C)=O)CC[C@@](C)(C(=O)OC)[C@H]1C[C@@H]3OC(C)=O	D3 antag -107 (no result: a7 integrin act)
Cc1ccc(OCCN2CCN(C(=O)CCC(=O)Nc3nnc(C(C)C)s3)CC2)cc1	DRD3 agonist 33.3
Cc1cn([C@H](C(=O)NCCCCCCCCCCC(=O)N2CCNCC2)[C@@H](C)O)nn1	D3 antag -64.4
C[C@H]1C(c2ccc(F)cc2)=NN(c2ccccc2)[C@@H]1CO	DRD3 agonist 35
CCNC(COC(=O)c1ccc([N+](=O)[O-])cc1)C1CCCCC1 (stereo not given)	none
Cc1cc(C)cc(C(O)c2ncc(-c3ccc4ccccc4c3)[nH]2)c1 (stereo not given)	D3 antag -56 (no result: a7 integrin act)
COc1ccc(Cl)cc1Nc1ncnc2sc(C)c(S(=O)(=O)N3CCC(C)CC3)c12	none
OCCN1CCN(CC/C=C2/c3ccccc3Sc3ccc(Cl)cc32)CC1	none (no result: a7 integrin act)
O=C(Nc1ccccc1)NC1CCN(Cc2nnnn2C2CCCCC2)CC1	D3 antag -70
O=C(COC(=O)c1cc(-c2cccs2)nc2ccccc12)c1ccc(Cl)cc1	none (no result: a7 integrin act, D3 antag)
O=C(OCC(=O)N1CCCC1)c1cc([N+](=O)[O-])ccc1Cl	none
OC(c1ccccc1)(c1nc(-c2ccccc2)cs1)C(F)(F)F (stereo not given)	none (no result: a7 integrin act)
CC(C(=O)NC(c1ccccc1)c1ccccc1)N1CCOCC1 (stereo not given)	none
CCN1CCN(C(=O)c2ccc3c(c2)N(Cc2ccc(Cl)cc2)C(=O)c2ccccc2S3(=O)=O)CC1	none (no result: a7 integrin act, D3 antag)
CC1(Cc2ccc(S(C)(=O)=O)cc2)C(=O)Nc2ccc(Cl)cc21 (stereo not given)	none (no result: a7 integrin act)
COc1ccccc1N1CCN(C(=O)CCc2ccccc2)CC1	none
O=C(NCCc1ccccc1)c1c(O)c2cccc3c2n(c1=O)CC3	none
CN(Cc1ccccc1)c1ccc(C(CC(N)=O)NC(=O)Cc2cccc3ccccc23)cc1[N+](=O)[O-] (stereo not given)	none
O=S(=O)(Nc1cccc2cccnc12)c1ccccc1	D3 antag -71
CCc1ccc2oc(C(=O)NCC(c3ccc(OC)cc3)N3CCCCC3)c(C)c2c1 (stereo not given)	D3 antag -77
CCCCn1c(SCC(=O)Nc2cccc(OC)c2)nc2c(sc3ccccc32)c1=O	none (no result: a7 integrin act, D3 antag)
Cc1ccc(-c2nn(-c3cccc(F)c3)cc2CN2CCN(c3ccccn3)CC2)o1	D3 antag -69.6
CCC(c1nnnn1-c1ccc(OC)cc1)N1CCN(C/C=C/c2ccccc2)CC1 (stereo not given)	D3 antag -57 (no result: a7 integrin act)
O=C(Oc1ccc(F)cc1)c1nc(SCc2ccc(F)cc2)ncc1Cl	none (no result: a7 integrin act, D3 antag)
Cc1ccc(/C=C/c2onc(C)c2S(=O)(=O)N2CCC(C(=O)N3CCN(c4cc(C)ccc4C)CC3)CC2)cc1	none (no result: a7 integrin act, D3 antag)
O=[N+]([O-])c1cc(Cl)ccc1N1CCCC1	none
CCCN(CCC)C(=O)CSc1nc2n[nH]c(C)c2c(=N)n1-c1ccc(OCC)cc1	D3 antag -50.3
CSc1ccc(C(=O)C2CCCN(C(=O)Cc3nonc3C)C2)cc1 (stereo not given)	D3 antag -84
COc1ccccc1NC(=O)CCN1CCN(Cc2ccccc2)CC1	D3 antag -55
CCOC(=O)C1CCN(C(=O)CCNS(=O)(=O)c2ccc3c(c2)CCN3C(=O)CC)CC1	a7 integrin act inconclusive
CC1(C)Cc2cccc(OCC(=O)OCC(=O)NCc3ccc(F)cc3)c2O1	none
NC(=O)C[n+]1cccc(C(=O)Nc2ccccc2)c1	a7 integrin act inconclusive, D3 antag -67.3
